In PubChem BioAssay (NCI):
About 83,000 compounds went through this panel and 20% of them were active in at least one assay; those are over-represented in the sample as a whole.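 Cell lines were cultured in 96-well plates, exposed to a single compound concentration, and assessed for percent growth 48 hours later.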 A number with no mark means an inactive call. Activity calls are given as the source filed them. The calls were made as follows: active = growth percent below 10; inactive = the rest.

Legend:
Experiment in all cases: NCI-60 one-dose screen, 48 h (100 = growth as untreated, 0 = no growth, -100 = all killed)
Conditions in all cases: 10 µM unless noted
RPMI-8226 leukemia = system: RPMI-8226 leukemia
OVCAR-8 ovarian = system: OVCAR-8 ovarian
OVCAR-5 ovarian = system: OVCAR-5 ovarian
OVCAR-4 ovarian = system: OVCAR-4 ovarian
SK-OV-3 ovarian = system: SK-OV-3 ovarian
IGROV1 ovarian = system: IGROV1 ovarian
OVCAR-3 ovarian = system: OVCAR-3 ovarian
HS 578T breast = system: HS 578T breast
NCI/ADR-RES ovarian = system: NCI/ADR-RES ovarian
T-47D breast = system: T-47D breast
BT-549 breast = system: BT-549 breast
MDA-MB-435 melanoma = system: MDA-MB-435 melanoma
SW-620 colon = system: SW-620 colon
MCF7 breast = system: MCF7 breast
HCT-116 colon = system: HCT-116 colon
KM12 colon = system: KM12 colon
HCC-2998 colon = system: HCC-2998 colon

| Compound | growth (RPMI-8226 leukemia) | growth (OVCAR-8 ovarian) | growth (OVCAR-5 ovarian) [%] | growth (OVCAR-4 ovarian) [%] | growth (SK-OV-3 ovarian) [%] | growth (IGROV1 ovarian) | growth (OVCAR-3 ovarian) | growth (HS 578T breast) | growth (NCI/ADR-RES ovarian) | growth (T-47D breast) [%] | growth (BT-549 breast) [%] | growth (MDA-MB-435 melanoma) | growth (SW-620 colon) [%] | growth (MCF7 breast) | growth (HCT-116 colon) | growth (KM12 colon) | growth (HCC-2998 colon) |
| --- | --- | --- | --- | --- | --- | --- | --- | --- | --- | --- | --- | --- | --- | --- | --- | --- | --- |
| COc1nc2ccccc2s1 | 91.6% | 96.3% | 93.1 | 118 | 89.5 | 98.6% | 110% | 91% | 99.2% | 99.2 | 90.6 | 105% | 93 | 87.8% | 103% | 102% |  |
| CCOC(=O)c1ccc(NC(=O)Nc2nccs2)cc1 | 6.43% (active) | 8.24% (active) | 25.9 | 16.7 | 10.8 | -16.2% (active) | -48.8% (active) | 48.4% | -6.67% (active) | 57.3 |  | 5.34% (active) | 16.5 | 0.495% (active) | 1.86% (active) | -33.3% (active) | -27.7% (active) |
| O=C(O)C1CCCN1C(=O)OCc1ccccc1 (stereo unspecified) | 112% | 94.8% | 105 | 122 | 102 | 104% | 120% | 100% | 105% | 102 | 85.8 | 102% |  | 90% | 107% | 113% |  |
| Cc1cccc2ccccc12 | 101% | 100% | 104 | 108 | 103 | 112% | 110% | 107% | 99.6% | 109 | 99.6 | 104% | 102 | 84.1% | 95.8% | 106% | 99.8% |
| S=c1nc2[nH]c3ccccc3c2n[nH]1 | 74.2% | 97.4% | 93.6 | 102 | 89.3 | 103% | 88.6% | 80.2% | 102% | 88.2 | 102 | 107% | 95 | 92.2% | 96.4% | 130% | 102% |
| CCOC(=O)c1cc(Cl)c(O)c(Cl)c1 | 101% | 100% | 108 | 120 | 109 | 96.8% | 115% | 109% | 111% | 118 | 105 | 126% |  | 98.1% | 102% | 108% | 112% |
| CC(=O)Nc1ccc(/C=C2\SC(=S)N(/C=C(\C(C)=O)C(N)=O)C2=O)cc1 | 83.9% | 92.8% | 98.7 | 99.4 | 86.9 | 105% | 105% | 95.7% | 100% | 87.5 | 92.3 | 89.6% | 96.9 | 96.4% | 92.2% | 101% | 94.4% |
| O=[N+]([O-])c1c(O)c(CNCCCO)cc(CNCCCO)c1O | 116% | 106% | 108 | 105 | 106 | 2.99% (active) | 152% | 97.1% | 104% | 113 | 119 | 111% | 96.3 | 112% | 97.4% | 138% | 106% |
| Nc1ncnc(Nc2ccccc2)n1 | 96.7% | 106% | 105 | 109 | 117 | 102% | 117% | 102% | 111% | 96.3 |  | 107% | 101 | 101% | 118% | 120% |  |
| O=S(=O)(O)c1cccc2cccnc12 | 107% | 112% | 106 | 118 | 114 | 101% | 95.3% | 95.2% | 106% | 106 | 121 | 105% |  | 106% | 100% | 105% | 103% |
| Cc1cc(Nc2ccc3c(c2)OCO3)c2cc3c(cc2n1)OCO3 | -19.9% (active) | 25.7% | 45 | 81.4 | 16.2 | -37.2% (active) | -45.1% (active) | -14.2% (active) | -8.22% (active) | 44.6 | 69.8 | -68.2% (active) | 10.3 | 7.08% (active) | 23% | 9.98% (active) | 45.7% |
| CN(C)c1ccc2c(N(C)C)cc(N(C)C)nc2c1 | 69.8% | 78.3% | 102 | 72.1 | 87.5 | 103% | 93.6% | 100% | 77% | 56 |  | 80.2% | 51.6 | 13.9% | 48.1% | 78.3% | 118% |
| CC(c1ccccc1)N1C(=O)CSC1=S (stereo unspecified) | 16.9% | 34.2% | 91.2 | 29.7 | 104 | -31.6% (active) | -13.1% (active) | 81.3% |  | 63.4 | 32.9 | -8.13% (active) | 17.6 | 6.61% (active) | 5.85% (active) | -38.3% (active) | 53.2% |
| Nc1ccn(C2OC(CO)C(O)C2F)c(=O)n1 (stereo unspecified) | 73.8% | 61.8% | 93.2 | 84.4 | 103 | 109% | 80.4% | 90.8% |  | 94.1 | 93.9 | 78.4% | 67.7 | 46.7% | 49.2% | 89.6% | 49.7% |
| O=C(NC(=S)N1CC=CCC1)c1ccccc1 | 104% | 100% | 97.4 | 116 | 107 | 122% | 115% | 92.7% | 108% | 110 | 93.6 | 109% | 103 | 101% | 102% | 112% |  |
| CCCCN(C(=O)CC)c1ccccc1 | 85.1% | 101% | 105 | 105 | 114 |  | 111% | 99.4% | 110% | 110 | 104 | 108% | 98.7 | 100% | 99.8% | 102% | 112% |
| Nc1nnc2cc(F)ccc2n1 | 102% | 110% | 97.9 | 115 | 91.6 |  | 96.2% | 97.2% | 103% | 96 | 81.5 | 118% | 94.1 | 96.3% | 91.9% | 103% | 103% |
| O=C1Nc2ccccc2/C1=C\c1ccccc1O |  | 91.1% | 94.4 | 80.9 | 94.7 | 17.9% | 89.3% | 86.2% | 84.9% | 71.9 |  | 82.4% | 95.8 | 65.5% | 86.3% | 82.3% | 94.5% |
| Cc1cc2c(C(C)C)c(O)c(O)c(C=Nc3ccccc3[N+](=O)[O-])c2c(O)c1-c1c(C)cc2c(C(C)C)c(O)c(O)c(C=Nc3ccccc3[N+](=O)[O-])c2c1O | 61.5% | 76.2% | 102 | 74.4 | 97.5 | 80.6% |  | 81% | 94.8% | 83.1 | 94 | 109% | 96.3 | 91.2% | 73.7% | 47.7% | 79.5% |
